JMJD2A Tudor – qHTS Assay for Inhibitors of JMJD2A-Tudor Domain. AlphaScreen JMJD2A-Tudor / H3K4me3 peptide binding. Lysine-specific demethylase 4A (Homo sapiens), O75164. actives 4.4% (n = 390,000). Potency, µM (titrated, usually from 114 µM), without a hit: top-dose activity change, negative = inhibition, usual class: inhibitors; note: % is set by controls: 0 for no effect and ±100 for the full control effect; nearly all actives have a fitted effect of over 50% in size
BAZ2B block – qHTS Assay for Inhibitors of BAZ2B. AlphaScreen BAZ2B-H3K14Ac peptide displacement. Potency, µM (series often up to 114 µM), without a hit: top-dose activity change, negative = inhibition, most hits filed as inhibitors. Bromodomain adjacent to zinc finger domain protein 2B (Homo sapiens), Q9UIF8. AID 504333, 2011. actives 4.4% (n = 360,000); note: % is set by controls: 0 for no effect and ±100 for the full control effect; nearly all actives have a fitted effect of over 60% in size
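BAZ2B (50 nM) with biotin-H3(5-23)K14Ac peptide (50 nM) in PBS pH 7.4, 0.01% Tween-20, preformed 30 min, then compound 30 min at room temperature; top concentration 110uM. AlphaScreen streptavidin donor/nickel chelate acceptor beads (10 ug/mL final), 20 min dark, signal read.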
G9a inh – qHTS Assay for Inhibitors of Histone Lysine Methyltransferase G9a; actives 8.8% (n = 350,000); Histone-lysine N-methyltransferase EHMT2 (Homo sapiens), Q96KQ7; Potency, µM (series often up to 102 µM), without a hit: top-dose activity, negative = inhibition, actives largely listed as inhibitors; G9a H3K9 monomethylation, AlphaScreen, 2 h; note: % is set by controls: 0 for no effect and ±100 for the full control effect; nearly all actives have a fitted effect of over 75% in size
Target sequence (Q96KQ7 913-1193 limits assumed): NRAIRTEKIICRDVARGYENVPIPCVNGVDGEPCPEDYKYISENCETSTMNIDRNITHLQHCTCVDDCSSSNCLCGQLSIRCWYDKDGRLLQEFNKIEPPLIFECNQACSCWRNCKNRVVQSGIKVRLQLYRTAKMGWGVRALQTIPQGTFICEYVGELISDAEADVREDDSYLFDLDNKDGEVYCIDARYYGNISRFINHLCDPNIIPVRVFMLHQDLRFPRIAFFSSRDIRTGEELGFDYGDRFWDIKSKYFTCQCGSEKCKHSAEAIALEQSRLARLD
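Step 1: enzyme (final 20 nM) with compound, 15 min RT. Step 2: substrate peptide 500 nM and SAM 20 uM, 2 h RT. Step 3: anti-H3K9me1 antibody and AlphaScreen beads, 10 min, then plate read.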
Sfp inh – qHTS Assay for Inhibitors of Bacillus subtilis Sfp phosphopantetheinyl transferase (PPTase). 4'-phosphopantetheinyl transferase ffp (Bacillus subtilis), Q9F4F7. Biochemical Sfp PPTase activity, qHTS. Potency, µM, for the others: largest response in the series, negative = inhibition, actives largely listed as inhibitors. actives 3.5% (n = 310,000). AID 1490, 2009;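 note: the enzyme is Sfp with the accession as filed and its product quenches rhodamine fluorescence; 0% = enzyme reaction without inhibitor and -100% = no enzyme wells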
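Fluorescence-quenching assay: 15 nM Sfp-PPTase preincubated 15 min at room temperature with compound, then 5 uM rhodamine-CoA and 12.5 uM BHQ-2-labelled YbbR peptide added. Fluorescence (ex 525/em 598 nm) read at start and after 30 min; difference gives rate.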
HP1b chromo inh – HTS for Inhibitors of HP1-beta Chromodomain Interactions with Methylated Histone Tails | Chromobox protein homolog 1 (Homo sapiens), P83916 | AlphaScreen HP1-beta / biotin-H3K9me3 peptide binding | Potency, µM (series often up to 114 µM), for inactives: at the highest dose activity change, negative = inhibition, most hits filed as inhibitors | actives 0.56% (n = 390,000) | AID 540317, 2011; note: nearly all actives have a fitted effect of over 70% in size
Target sequence (P83916 whole entry, looked up): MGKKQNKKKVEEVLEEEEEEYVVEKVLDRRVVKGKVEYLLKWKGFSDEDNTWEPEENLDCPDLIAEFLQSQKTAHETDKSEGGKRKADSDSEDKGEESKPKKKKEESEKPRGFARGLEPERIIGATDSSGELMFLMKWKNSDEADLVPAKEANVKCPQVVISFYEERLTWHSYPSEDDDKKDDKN
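HP1-beta protein (50 nM final) preincubated 30 min at room temperature with biotinylated H3(1-18)K9me3 peptide (50 nM) in PBS pH 7.4, 0.01% Tween-20, then compound added for 30 min. AlphaScreen streptavidin donor/nickel chelate acceptor beads (10 ug/mL final), 30 min dark, luminescence read.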
* hit, by the source's call; ? = inconclusive; / = not tested or not shown; [ ] = remark or other dose. An excerpt weighted towards active compounds, which were near 12% of everything screened. Calls come from the whole dose curve; as a rule, active = well fitted curve in the direction sought with a large enough effect; inconclusive = small, poorly fitted or top-dose-only effect, or another doubt; inactive = no such curve, though single readings can be large; an effect the other way counts as inactive or inconclusive. Potency is the fitted concentration of half-maximal effect.

SMILES	JMJD2A Tudor	BAZ2B block	G9a inh	Sfp inh	HP1b chromo inh
COC(=O)/C=C/C1c2ccccc2C(OC)C1C (centres undefined)	/	/	/	2%	/
N#Cc1c(-c2ccc(F)cc2)cc(-c2ccccc2)nc1SCC(=O)NCC(=O)O	79µM*	50µM*	/	2.2µM*	?
Cn1c(=O)c2cn3c(c2n(C)c1=O)C(c1ccccc1)CC(c1ccccc1)=N3 (centres undefined)	?	?	8.9µM*	-6%	19%
COC(=O)c1c(NC(=O)Cc2coc3cc(C)ccc23)sc2c1CCC2	-15%	-13%	?	/	-6%
O=C(Nc1nnc(C2CCCCC2)s1)C1CC(=O)N(c2ccc(F)cc2)C1 (centres undefined)	1%	-2%	18%[59 µM]	-3%	28%
CC(=O)c1sc2nsc(SCCN3CCCC3)c2c1N	89µM*	?	-75%[59 µM]	40µM*	?
CCOc1ccc(NC(=O)c2ccc(NC(=O)c3ccccc3Br)cc2)cc1	-7%	7%	?	/	26%
C#CCn1cc(/C=N/NC(=O)COc2cccc3cccnc23)c2ccccc21	?	?	3.2µM*	-28%	13%
CC(C)COc1ccc(C(=O)N(Cc2ccc(N(C)C)cc2)Cc2ccco2)cc1	14µM*	13µM*	16µM*	/	-15%
CCOC(=O)C1CCN(C(c2ccccc2OC)c2c(O)cc(C)n(CCOC)c2=O)CC1 (centres undefined)	-4%	2%	3%[59 µM]	/	42%[57 µM]
Cc1nnc(NC(=O)CSc2nc3[nH]ncc3c(=O)[nH]2)s1	-7%	-24%	35µM*	8%	34%
O=S(=O)(NCc1ccccn1)c1ccccc1	8.9µM*	-1%	17%[59 µM]	-4%	22%
COc1ccc(/C=C/C(=O)OCC(=O)Nc2ccc(Cl)cn2)cc1	-17%	-18%	5%	19%	68%
CC(C)Nc1cccnc1N1CCN(C(=O)c2cc3cc(NS(C)(=O)=O)ccc3[nH]2)CC1	/	/	-30%[12.7 µM]	6%	/
CCCCn1c(-c2ccccc2)nnc1-c1ccccc1	-1%	2%	-33%[12.7 µM]	6%	28%
Cc1cccc(N(C)C(=O)C2CCN(S(=O)(=O)c3cccc4nonc34)CC2)c1	-30%	-37%	-4%[59 µM]	/	-13%
O=C(O)c1ccc2c(c1)C(=O)N([C@H](Cc1ccc(O)c(O)c1)C(=O)O)C2=O	89µM*	?	2µM*	79µM*	/
Cc1c(C(=O)N(C)C)sc2c1c(=O)n(-c1ccc(Cl)cc1)c(=O)n2CC(=O)C(C)(C)C	-22%	-1%	8%[59 µM]	/	16%
Cn1c(=O)c2c(nc(NNC(=O)C(F)(F)F)n2C)n(C)c1=O	?	?	6.3µM*	0.89µM*	37%
O=S(=O)(Nc1ccc(F)cc1)c1ccc(NS(=O)(=O)c2cccs2)cc1	4%	3%	27%[59 µM]	10%	19%
CN(C)c1ccc(/C=N/NC(=O)c2sccc2-n2cccc2)cc1	-17%	-24%	28µM*	-5%	17%
S=C(NCCc1ccccc1)NCCc1ccccc1	-20%	-7%	-1%[59 µM]	11%	11%
Nc1ccc(C(O)(C(F)(F)F)C(F)(F)F)cc1	?	-3%	22%	6%	13%
Cc1cc2c(n1-c1ccc(C(=O)NCCc3ccccc3)cc1)CCC(C)C2 (centres undefined)	-19%	-14%	-27%[59 µM]	/	10%
Cn1cnc([N+](=O)[O-])c1Sc1nc2ccccc2[nH]1	-9%	25%	-3%	?	15%
SMILES	JMJD2A Tudor	BAZ2B block	G9a inh	Sfp inh	HP1b chromo inh
CCCNC(=S)N1CCN(CC)CC1	1.8µM*	50µM*	10µM*	-25%	-53%
C[C@@H]1CN([C@H](C)CO)C(=O)Cc2cc(NS(=O)(=O)c3cn(C)cn3)ccc2O[C@H]1CN(C)S(=O)(=O)c1ccc(Cl)cc1	-10%	/	/	/	73%
C#CCOCCOCCOCCNc1nc(N2CCN(C(=O)[C@H](CCC(=O)O)n3cc(C(N)Cc4ccc(O)cc4)nn3)CC2)nc(N2CCN(C(=O)[C@H](Cc3ccc(O)cc3)n3cc(C(N)CC(C)C)nn3)CC2)n1 (some centres undefined)	/	35µM*	?	-1%	/
COc1ccc(CN2C(=O)c3cccnc3C2Nc2ccc(OC)c(Cl)c2)cc1 (centres undefined)	50µM*	?	?	3%	-16%
Cc1cc(C)c(C(=O)COC(=O)c2ccc([N+](=O)[O-])o2)cc1C	-22%[11.4 µM]	/	?	1%	-19%
CCOC(=O)c1c(-c2ccc(Cl)cc2)csc1NC(=O)CNCc1ccco1	45µM*	40µM*	-132%[59 µM]	50µM*	?
NC(=O)CSc1oc(-c2ccco2)nc1S(=O)(=O)c1ccc(Br)cc1	-4%	?	28µM*	-13%	25%
CCN(CC)CCc1c(C)[nH]c(C(=O)OCc2ccccc2)c1C	-34%	?	79µM*	7%	-13%
c1ccc(-c2ccccc2OCCCN2CCCCCC2)cc1	20µM*	56µM*	3.5µM*	-18%	?
CC(C)OC(=O)c1ccccc1C(=O)c1ccc(N)c([N+](=O)[O-])c1	-30%	-26%	13µM*	7%	0%
Cc1ccc(Nc2nc(-c3sc(NC(=O)c4ccc([N+](=O)[O-])cc4)nc3C)cs2)cc1	/	45µM*	/	6%	/
CCc1ccc(C(=O)/C=C/c2ccc([N+](=O)[O-])o2)cc1	?	?	32µM*	-6%	?
C#CCOCCOCCOCCNc1nc(N2CCOCC2)nc(N2CCN(C(=O)[C@H]([C@@H](C)O)n3cc(CCCCN)nn3)CC2)n1	-15%	?	45µM*	6%	19%
CC(C)CC(CSc1ccc(Br)cc1)N1CCN(CCc2ccccc2)CCC1=O (centres undefined)	-26%	/	/	-4%	12%
C#CCOCCOCCOCCNc1nc(N2CCN(C(=O)CCCCCCCCCCNC(=O)[C@@H](CCSC)n3cc(CCO)nn3)CC2)nc(N2CCN(C(=O)CCCCCCCCCCNC(=O)[C@H](CCC(=O)O)n3cc(CCCCCN)nn3)CC2)n1	-36%	-12%	-11%[2.33 µM]	/	7%
O=C(CSc1ccc(Br)cc1)N1CCN(C(=O)c2ccco2)CC1	-8%	-6%	45µM*	3%	46%
O=[N+]([O-])c1ccc(C(O)CN2CCN(Cc3ccccc3)CC2)cc1 (centres undefined)	-10%	2%	-21%	19%	12%
Cc1cc(C)c(S(=O)(=O)N2CCN(C(=O)c3ccccc3OCc3c(C)noc3C)CC2)c(C)c1	-20%	/	/	/	23%
CCOc1ccc(CCNC(=O)COC(=O)/C=C/c2ccc(OC)c(OC)c2)cc1OCC	-25%	-9%	-11%	1%	22%
CCOC(=O)c1noc2nc(C)n(CC(=O)Nc3ccc(OC)c(Cl)c3)c(=O)c12	-21%	0%	-20%[59 µM]	/	27%[57 µM]
Cc1cc(C(=O)N/N=C/c2cccc3ccccc23)c(C)o1	-6%	-1%	2%	5%	21%
COC(=O)c1ccccc1NC(=O)C1CCCN(c2nnc(C)c3c(C)n(-c4ccccc4)nc23)C1 (centres undefined)	-3%	79µM*	?	/	41%
COc1ccccc1CNC(=O)COC(=O)c1cc(=O)c2ccccc2o1	-13%	/	/	/	42%
COc1ccccc1N1C(=N)S/C(=C\c2ccc(-c3ccccc3C(=O)O)o2)C1=O	?	?	16µM*	?	-13%
